Assay results: PubChem BioAssay (EPA / NIEHS)
Values joined by “and” are separate entries in the source; they are usually repeats but may differ in a detail not shown here. Equal values may be shown once. Records with an inconclusive call do not appear. A structure can be active in one record and inactive in another. Active and inactive are the calls of the source. The calls were made as follows, unless noted: active = hit-call score of the fitted dose curve at least 0.9, where 1 is the maximum; inactive = score below 0.9.

Columns and labels:
[1] = ATG_TCF_b_cat_CIS: Attagene CIS-FACTORIAL HepG2 Assay for human T-Cell-Factor with beta-catenin (TCF/b-cat) (AID 2282965); conditions: HepG2 TCF/beta-catenin cis-reporter transcription, actives raise or lower the signal
Outline: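 Endogenous transcription factor activity is captured through cis-promoter reporter constructs transiently introduced into human HepG2 liver cells. Induced reporter mRNA is measured after 24 h and fitted bidirectionally relative to DMSO.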

[2] = ATG_TAL_CIS: Attagene CIS-FACTORIAL HepG2 Assay for human TAL Basal Promoter (AID 2282966); conditions: HepG2 Attagene cis-factorial TAL promoter reporter; actives raise or lower the signal;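 also: background control endpoint measuring basal TAL promoter reporter mRNA not a specific factor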
Outline: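 Basal-promoter background-control endpoint from a multiplexed HepG2 reporter panel. Cells were exposed 24 h, then reporter mRNA was read by RT-PCR/CE fluorescence and fitted in both directions relative to DMSO.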

[3] = ATG_TGFb_CIS: Attagene CIS-FACTORIAL HepG2 Assay for human Transforming Growth Factor (TGF) (AID 2282967); conditions: HepG2 Attagene CIS TGFb reporter, mRNA transcription; actives raise or lower the signal
Outline: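 Transient MRTU transfection of HepG2 (FuGene 6). Dose 24 h. TriZol RNA, oligo(dT) RT, PCR, 6-FAM primer extension, HpaI cut, CE. Bidirectional fit, DMSO = baseline.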

[4] = ATG_VDRE_CIS: Attagene CIS-FACTORIAL HepG2 Assay for human Vitamin D Receptor Element (VDRE) (AID 2282968); conditions: HepG2 VDRE cis-reporter transcription, actives raise or lower the signal
Outline: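 Readout is VDRE-driven reporter mRNA reflecting endogenous factor activity in human HepG2 cells, sampled 24 h post-dose. Quantification used labelled RT-PCR products separated by capillary electrophoresis; bidirectional analysis relative to DMSO.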

[5] = molecular target: Estrogen receptor (Homo sapiens) (UniProt P03372); experiment: ATG_ERa_TRANS: Attagene TRANS-FACTORIAL HepG2 Assay for human Estrogen Receptor alpha (ERa) (AID 2282970; active = hit-call score of the fitted dose curve at least 0.9, where 1 is the maximum); conditions: HepG2 Attagene TRANS ERa GAL4 reporter, mRNA
Sequence of Estrogen receptor (Homo sapiens) (P03372 whole entry, looked up, the tested form may be a part): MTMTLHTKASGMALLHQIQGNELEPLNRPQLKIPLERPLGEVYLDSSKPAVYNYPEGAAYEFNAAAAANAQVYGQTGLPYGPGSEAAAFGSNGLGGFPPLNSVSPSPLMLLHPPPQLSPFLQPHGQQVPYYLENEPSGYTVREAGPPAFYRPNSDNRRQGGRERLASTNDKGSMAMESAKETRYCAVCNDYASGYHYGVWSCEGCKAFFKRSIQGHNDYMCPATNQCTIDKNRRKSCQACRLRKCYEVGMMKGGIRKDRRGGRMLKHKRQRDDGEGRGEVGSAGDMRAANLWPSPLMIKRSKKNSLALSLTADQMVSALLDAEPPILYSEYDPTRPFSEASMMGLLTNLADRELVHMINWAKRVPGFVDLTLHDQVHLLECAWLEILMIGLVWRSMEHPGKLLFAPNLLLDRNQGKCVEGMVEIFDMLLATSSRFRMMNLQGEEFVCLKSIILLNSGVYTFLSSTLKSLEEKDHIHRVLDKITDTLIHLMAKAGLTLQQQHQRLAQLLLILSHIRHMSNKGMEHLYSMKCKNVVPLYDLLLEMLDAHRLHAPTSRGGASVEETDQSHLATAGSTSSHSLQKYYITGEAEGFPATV
Outline: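 Gal4-fusion ERa transactivation, measured as reporter transcript level in transiently transfected HepG2 cells. Exposure 24 h; RT-PCR plus capillary electrophoresis with fluorescence detection.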

[6] = molecular target: X-box-binding protein 1 (Homo sapiens) (UniProt P17861); experiment: ATG_Xbp1_CIS: Attagene CIS-FACTORIAL HepG2 Assay for human X-box Binding Protein 1 (XBP1) (AID 2282972); conditions: HepG2 XBP1 cis-element reporter, Attagene multiplex; actives raise or lower the signal
Sequence of X-box-binding protein 1 (Homo sapiens) (P17861 whole entry, looked up): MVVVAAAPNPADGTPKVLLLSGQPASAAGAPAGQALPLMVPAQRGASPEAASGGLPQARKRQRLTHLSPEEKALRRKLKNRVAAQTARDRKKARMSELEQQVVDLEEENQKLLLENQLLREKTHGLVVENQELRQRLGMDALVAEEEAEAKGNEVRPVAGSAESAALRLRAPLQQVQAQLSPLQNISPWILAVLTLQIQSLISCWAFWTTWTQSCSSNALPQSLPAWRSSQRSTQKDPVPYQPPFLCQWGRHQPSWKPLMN
Outline: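 Human hepatoma HepG2, cis-element reporter system, 24 h treatment; mRNA quantified by RT-PCR/CE fluorescence; fit relative to DMSO.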

[7] = ATG_M_19_TRANS: Attagene TRANS-FACTORIAL HepG2 Assay for M19 Transcription Factor (Internal Marker) (AID 2282974; active = hit-call score of the fitted dose curve at least 0.9, where 1 is the maximum); conditions: HepG2 Attagene TRANS-FACTORIAL M19 internal marker reporter
Outline: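 Using RT-PCR and capillary electrophoresis, reporter mRNA from transiently transfected human HepG2 cells was quantified following 24 h exposure; activity was fitted in the positive direction against DMSO.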

[8] = molecular target: Nuclear receptor subfamily 1 group I member 3 (Homo sapiens) (UniProt Q14994); experiment: ATG_CAR_TRANS: Attagene TRANS-FACTORIAL HepG2 Assay for human Constitutive Androstane Receptor (CAR) (AID 2282969; active = hit-call score of the fitted dose curve at least 0.9, where 1 is the maximum;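 also: activators raise reporter mRNA above DMSO so AC50 marks induction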); conditions: HepG2 Attagene TRANS-FACTORIAL CAR reporter
Sequence of Nuclear receptor subfamily 1 group I member 3 (Homo sapiens) (Q14994 whole entry, looked up, the tested form may be a part): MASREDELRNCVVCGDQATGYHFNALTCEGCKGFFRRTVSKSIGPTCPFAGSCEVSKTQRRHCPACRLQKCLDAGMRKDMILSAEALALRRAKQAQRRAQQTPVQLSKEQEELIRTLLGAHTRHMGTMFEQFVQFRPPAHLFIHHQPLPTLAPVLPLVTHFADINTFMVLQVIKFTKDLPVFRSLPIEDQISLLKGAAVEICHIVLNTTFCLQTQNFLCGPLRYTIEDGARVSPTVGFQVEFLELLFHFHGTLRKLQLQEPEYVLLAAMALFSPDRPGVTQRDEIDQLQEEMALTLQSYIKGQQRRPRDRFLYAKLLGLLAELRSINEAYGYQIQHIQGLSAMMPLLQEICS
Outline: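 Signal is reporter mRNA induction relative to DMSO, measured 24 h after dosing by RT-PCR with fluorescent primer extension and capillary electrophoresis. Human HepG2 liver cells carried transiently transfected chimeric NR-Gal4/GAL4-UAS reporter constructs.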

[9] = ATG_GAL4_TRANS: Attagene TRANS-FACTORIAL HepG2 Assay for GAL4 (Internal Marker) (AID 2282976; active = hit-call score of the fitted dose curve at least 0.9, where 1 is the maximum); conditions: HepG2 Attagene TRANS GAL4 internal marker reporter
Outline: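 Background-control readout: GAL4-UAS reporter transcript in transiently transfected HepG2 cells after 24 h compound exposure. Measured by RT-PCR, 6-FAM primer extension, HpaI digest and capillary electrophoresis; gain-of-signal fit versus DMSO.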

[10] = molecular target: Estrogen-related receptor gamma (Homo sapiens) (UniProt P62508); experiment: ATG_ERRg_TRANS: Attagene TRANS-FACTORIAL HepG2 Assay for human Estrogen-Related Receptor gamma (ERRg) (AID 2282977; active = hit-call score of the fitted dose curve at least 0.9, where 1 is the maximum;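 also: hits increase reporter signal over DMSO so potencies reflect activators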); conditions: HepG2 Attagene TRANS reporter, ERRg transactivation
Sequence of Estrogen-related receptor gamma (Homo sapiens) (P62508 whole entry, looked up, the tested form may be a part): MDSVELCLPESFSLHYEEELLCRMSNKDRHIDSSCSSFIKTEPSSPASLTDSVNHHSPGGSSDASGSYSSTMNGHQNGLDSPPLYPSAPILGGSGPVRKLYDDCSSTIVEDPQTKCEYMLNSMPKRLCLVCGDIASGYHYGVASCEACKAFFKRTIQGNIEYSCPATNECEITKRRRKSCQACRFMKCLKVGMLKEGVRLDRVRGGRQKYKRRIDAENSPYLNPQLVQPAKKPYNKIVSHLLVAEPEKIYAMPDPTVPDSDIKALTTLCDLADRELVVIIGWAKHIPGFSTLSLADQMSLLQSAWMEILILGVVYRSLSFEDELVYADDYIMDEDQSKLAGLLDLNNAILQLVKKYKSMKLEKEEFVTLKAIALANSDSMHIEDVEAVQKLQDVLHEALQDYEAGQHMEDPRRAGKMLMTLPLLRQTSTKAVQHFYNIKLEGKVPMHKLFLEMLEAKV
Outline: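 Induction of reporter transcripts through a chimeric NR-Gal4 protein is quantified in transfected human HepG2 liver cells after 24 h chemical exposure, using RT-PCR with capillary electrophoresis detection and DMSO as baseline.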

Measured: AC50

CCCCCCCCCCCCCCO
active: [2] 100 µM
not listed: [8] | [9] | [10]
inactive: all other assays above

c1ccc2c(c1)-c1cccc3c1c-2cc1ccccc13
not listed: [10]
inactive: all other assays above

O=C(O)c1cccc(C[C@@H]2COc3ccc(OCc4nc5cc(F)ccc5s4)cc3[C@@H]2O)c1
active: [1] 37.8 µM | [6] 160 µM
not listed: [9] | [10]
inactive: all other assays above

NCC(F)(F)C(F)(F)C(F)(F)C(F)(F)F
not listed: [10]
inactive: all other assays above

FC(F)(F)C(F)(F)C(F)(F)C(F)(F)C(F)(F)C(F)(F)I
active: [5] 13.7 µM and 17 µM
inactive: all other assays above

O=C(O)CO
not listed: [10]
inactive: all other assays above

C[C@]12C=CC(=O)C=C1CC[C@H]1[C@@H]3C[C@@H](O)[C@](O)(C(=O)CO)[C@@]3(C)C[C@H](O)[C@@]12F
active: [5] 37.2 µM
inactive: [1] | [2] | [3] | [4] | [6]

NC(=O)NN=Cc1ccc([N+](=O)[O-])o1
inactive: [1] | [2] | [3] | [4] | [6]

O=C(Cl)C(F)(F)C(F)(F)C(F)(F)C(=O)Cl
inactive: all assays above

S=P(N1CC1)(N1CC1)N1CC1
active: [4] 17 µM and 27.4 µM
inactive: [1] | [2] | [3] | [4] | [8] | [5] | [6] | [7] | [9] | [10]

COS(C)(=O)=O
not listed: [7] | [8] | [10]
inactive: all other assays above

COCc1nnc(-c2ccc[n+]([O-])c2)n1-c1c(Cl)c(Cl)cc2[nH]c(=O)c(=O)[nH]c12
not listed: [7] | [8] | [10]
inactive: all other assays above

O=S(=O)(O)CCC(F)(F)C(F)(F)C(F)(F)C(F)(F)C(F)(F)C(F)(F)F
inactive: all assays above

Cc1nccn1-c1ccc(Sc2cccc(C3(C(N)=O)CCOCC3)c2)cc1
active: [1] 6.41 µM | [2] 6.43 µM | [4] 4.16 µM | [6] 1.57 µM
inactive: [3] | [8] | [5] | [10]

CCOc1ccc2[nH]cc(C(=O)NCc3ccccc3)c(=O)c2n1
active: [4] 27.6 µM
not listed: [7]
inactive: all other assays above

CCCCCOC(C)=O
not listed: [5] | [9] | [10]
inactive: all other assays above

C[Si](C)(C)C(F)(F)C(F)(F)C(F)(F)F
inactive: all assays above

OCc1ccccc1
not listed: [5]
inactive: all other assays above

O=S(=O)(O)c1ccc(N=Nc2c(O)ccc3cc(S(=O)(=O)O)ccc23)cc1
not listed: [9]
inactive: all other assays above

COc1cc(C(C)C)c2c(c1)S(=O)(=O)N(COc1cc(=O)n3cccc(OCCN4CCCCC4)c3n1)C2=O
inactive: [2] | [3] | [7]
active: [1] 4.04 µM | [4] 5.67 µM | [8] 2.75 µM | [5] 2.75 µM | [6] 6.56 µM

Cc1nc(-c2ccccn2)ncc1C(=O)Nn1cc(C)c2cc(F)ccc21
not listed: [5]
inactive: all other assays above

FC(F)(F)COC(OCC(F)(F)F)OCC(F)(F)F
not listed: [7]
inactive: all other assays above

O=C(NO)C1(NS(=O)(=O)c2ccc(Oc3ccc(F)cc3)cc2)CCOCC1
not listed: [7] | [8] | [9]
inactive: all other assays above

CCCCCCCCCC
not listed: [8] | [9] | [10]
inactive: all other assays above

OC(O)(C(F)C(O)(O)C(F)(F)F)C(F)(F)F
active: [1] 3.07 µM | [2] 51.9 µM and 25.8 µM | [5] 194 µM | [6] 61.9 µM and 33 µM
inactive: [1] | [3] | [4] | [8] | [5] | [9] | [10]

Cc1ccc(S(=O)(=O)NC(=O)NN2CCCCCC2)cc1
not listed: [7] | [8] | [10]
inactive: all other assays above

OC(CCl)CCl
not listed: [10]
inactive: all other assays above

CCCC(CCC)C(=O)O
not listed: [8] | [10]
inactive: all other assays above

CNC(C)=O
inactive: [2] | [3] | [4] | [8] | [5] | [6]

NC(=O)N(O)[C@@H]1COc2cc(OCc3ccccc3)ccc21
not listed: [1] | [7] | [10]
inactive: all other assays above

FC(F)C(F)(F)COCC1CO1 (stereo not drawn)
active: [5] 82 µM and 39.8 µM
not listed: [1] | [9]
inactive: all other assays above

CCCCC(CC)C(=O)OCCOCCOCCOC(=O)C(CC)CCCC (stereo not drawn)
active: [4] 65.8 µM
not listed: [1] | [7] | [10]
inactive: all other assays above

c1ccc(C(O[C@@H]2CCCN(CCc3ccc4c(c3)OCO4)C2)c2ccccc2)cc1
active: [5] 1.76 µM | [6] 20.9 µM
inactive: [1] | [2] | [3]

OCCOCCOCCO
not listed: [1] | [9] | [10]
inactive: all other assays above

CC1(C)C(=O)N(Cl)C(=O)N1Cl
inactive: [1] | [2] | [3] | [4] | [6] | [7]

O=S1(=O)CCCO1
inactive: [1] | [2] | [3] | [4] | [6] | [9]

O=C(O)[C@H](O)[C@@H](O)C(=O)O
inactive: [1] | [2] | [3] | [6] | [9]

CC[C@H](C)C(=O)O[C@H]1C[C@H](O)C=C2C=C[C@H](C)[C@H](CC[C@@H](O)C[C@@H](O)CC(=O)O)[C@H]21
inactive: [1] | [2] | [3] | [4] | [6] | [9]
